Test results published in PubChem BioAssay (NCI).
Compounds without any hit were thinned out: in the full panel of roughly 79,000, 15% have a hit. Unmarked numbers belong to inactive results. Activity calls are given as the source filed them. No stated cut-off is given here; in the data, active means growth inhibition above about 70%; inactive means the rest.

Experiment: NCI Yeast Anticancer Drug Screen. Data for the rad50EPP+ strain (AID 151);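 further: 0% = growth of vehicle-treated control cultures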
Conditions: S. cerevisiae rad50 mutant strain, at 3.7 µM, hits give high values
Procedure, shortened: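 Strain rad50EPP+; compound exposure; % growth inhibition vs vehicle.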

SMILES	growth inhibition
C=C[C@H]1CN2CC[C@H]1C[C@@H]2[C@@H](O)c1ccnc2ccccc12	0%
O=c1c2ccccc2[se]n1-c1cccnc1	94% (active)
CC12CCC(C1)C(C)(C)C2OC(=O)c1ccccc1N (configuration not stated)	5%
OC1(c2ccccc2)CC2CCC(C1)N2CCCC(O)(c1ccccc1)c1ccccc1 (configuration not stated)	-3%
COC(=O)C(F)C(Br)C(=O)OC (configuration not stated)	90% (active)
CNCC(O)c1ccc(O)c(O)c1.[Pt].c1ccc([PH+](c2ccccc2)c2ccccc2)cc1.c1ccc([PH+](c2ccccc2)c2ccccc2)cc1	-3%
Nc1nc(N)c(-c2ccc(Cl)c(Cl)c2)c(CP(Cl)(Cl)(Cl)Br)n1	4%
CC1CC(C)CC(C)C(O)/C(C#N)=C/C=C/CC(C2CCCC2C(=O)O)OC(=O)CC(O)C(C)C1 (configuration not stated)	21%

Same assay, conditions: S. cerevisiae rad50 mutant strain, at 11.0 µM, hits give high values

SMILES	growth inhibition
C=C[C@H]1CN2CC[C@H]1C[C@@H]2[C@@H](O)c1ccnc2ccccc12	-2%
O=c1c2ccccc2[se]n1-c1cccnc1	98% (active)
CC12CCC(C1)C(C)(C)C2OC(=O)c1ccccc1N (configuration not stated)	0%
OC1(c2ccccc2)CC2CCC(C1)N2CCCC(O)(c1ccccc1)c1ccccc1 (configuration not stated)	0%
COC(=O)C(F)C(Br)C(=O)OC (configuration not stated)	97% (active)
CNCC(O)c1ccc(O)c(O)c1.[Pt].c1ccc([PH+](c2ccccc2)c2ccccc2)cc1.c1ccc([PH+](c2ccccc2)c2ccccc2)cc1	-21%
Nc1nc(N)c(-c2ccc(Cl)c(Cl)c2)c(CP(Cl)(Cl)(Cl)Br)n1	20%
CC1CC(C)CC(C)C(O)/C(C#N)=C/C=C/CC(C2CCCC2C(=O)O)OC(=O)CC(O)C(C)C1 (configuration not stated)	68%

Same assay, conditions: S. cerevisiae rad50 mutant strain, at 33.0 µM, hits give high values

SMILES	growth inhibition
C=C[C@H]1CN2CC[C@H]1C[C@@H]2[C@@H](O)c1ccnc2ccccc12	-3%
O=c1c2ccccc2[se]n1-c1cccnc1	98% (active)
CC12CCC(C1)C(C)(C)C2OC(=O)c1ccccc1N (configuration not stated)	7%
OC1(c2ccccc2)CC2CCC(C1)N2CCCC(O)(c1ccccc1)c1ccccc1 (configuration not stated)	2%
COC(=O)C(F)C(Br)C(=O)OC (configuration not stated)	98% (active)
CNCC(O)c1ccc(O)c(O)c1.[Pt].c1ccc([PH+](c2ccccc2)c2ccccc2)cc1.c1ccc([PH+](c2ccccc2)c2ccccc2)cc1	11%
Nc1nc(N)c(-c2ccc(Cl)c(Cl)c2)c(CP(Cl)(Cl)(Cl)Br)n1	33%
CC1CC(C)CC(C)C(O)/C(C#N)=C/C=C/CC(C2CCCC2C(=O)O)OC(=O)CC(O)C(C)C1 (configuration not stated)	93% (active)

Same assay, conditions: S. cerevisiae rad50 mutant strain, at 100.0 µM, hits give high values

SMILES	growth inhibition
C=C[C@H]1CN2CC[C@H]1C[C@@H]2[C@@H](O)c1ccnc2ccccc12	-3%
O=c1c2ccccc2[se]n1-c1cccnc1	87% (active)
CC12CCC(C1)C(C)(C)C2OC(=O)c1ccccc1N (configuration not stated)	1%
OC1(c2ccccc2)CC2CCC(C1)N2CCCC(O)(c1ccccc1)c1ccccc1 (configuration not stated)	5%
COC(=O)C(F)C(Br)C(=O)OC (configuration not stated)	97% (active)
CNCC(O)c1ccc(O)c(O)c1.[Pt].c1ccc([PH+](c2ccccc2)c2ccccc2)cc1.c1ccc([PH+](c2ccccc2)c2ccccc2)cc1	93% (active)
Nc1nc(N)c(-c2ccc(Cl)c(Cl)c2)c(CP(Cl)(Cl)(Cl)Br)n1	48%
CC1CC(C)CC(C)C(O)/C(C#N)=C/C=C/CC(C2CCCC2C(=O)O)OC(=O)CC(O)C(C)C1 (configuration not stated)	97% (active)

Experiment: NCI Yeast Anticancer Drug Screen. Data for the mgt1 strain (AID 153)
Conditions: S. cerevisiae mgt1 mutant growth inhibition; at 1.2 µM; hits give high values
Procedure, shortened: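 Read-out: yeast growth inhibition vs vehicle control. Strain mgt1, drawn from a panel altered in DNA damage repair or cell cycle control.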

SMILES	growth inhibition [%]
C=C[C@H]1CN2CC[C@H]1C[C@@H]2[C@@H](O)c1ccnc2ccccc12	2
CC12CCC(C1)C(C)(C)C2OC(=O)c1ccccc1N (configuration not stated)	-3
COC(=O)C(F)C(Br)C(=O)OC (configuration not stated)	16
CCCCCCCCCC[Se]C#N	-2

Same assay, conditions: S. cerevisiae mgt1 mutant growth inhibition; at 3.7 µM; hits give high values

SMILES	growth inhibition
C=C[C@H]1CN2CC[C@H]1C[C@@H]2[C@@H](O)c1ccnc2ccccc12	1%
CC12CCC(C1)C(C)(C)C2OC(=O)c1ccccc1N (configuration not stated)	0%
COC(=O)C(F)C(Br)C(=O)OC (configuration not stated)	82% (active)
CCCCCCCCCC[Se]C#N	0%

Same assay, conditions: S. cerevisiae mgt1 mutant growth inhibition; at 11.0 µM; hits give high values

SMILES	growth inhibition
C=C[C@H]1CN2CC[C@H]1C[C@@H]2[C@@H](O)c1ccnc2ccccc12	3%
CC12CCC(C1)C(C)(C)C2OC(=O)c1ccccc1N (configuration not stated)	-5%
COC(=O)C(F)C(Br)C(=O)OC (configuration not stated)	98% (active)
CCCCCCCCCC[Se]C#N	0%

Same assay, conditions: S. cerevisiae mgt1 mutant growth inhibition; at 33.0 µM; hits give high values

SMILES	growth inhibition
C=C[C@H]1CN2CC[C@H]1C[C@@H]2[C@@H](O)c1ccnc2ccccc12	0%
CC12CCC(C1)C(C)(C)C2OC(=O)c1ccccc1N (configuration not stated)	-9%
COC(=O)C(F)C(Br)C(=O)OC (configuration not stated)	99% (active)
CCCCCCCCCC[Se]C#N	16%

Same assay, conditions: S. cerevisiae mgt1 mutant growth inhibition; at 100.0 µM; hits give high values

SMILES	growth inhibition
C=C[C@H]1CN2CC[C@H]1C[C@@H]2[C@@H](O)c1ccnc2ccccc12	4%
CC12CCC(C1)C(C)(C)C2OC(=O)c1ccccc1N (configuration not stated)	5%
COC(=O)C(F)C(Br)C(=O)OC (configuration not stated)	99% (active)
CCCCCCCCCC[Se]C#N	95% (active)
